In PubChem BioAssay (NCI):
“And” between values parts separate entries of the source, which are not always exact repeats. Equal entries are not always repeated. About 83,000 compounds went through this panel and 20% of them were active in at least one assay; those are over-represented in the sample as a whole.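 In brief: 96-well plates, 48 h treatment, single concentration, percent growth endpoint.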 The source made the active and inactive calls. The calls were made as follows: active = growth percent below 10; inactive = the rest.

Each compound was assayed on TK-10 renal (assay: NCI-60 one-dose screen, 48 h (100 = growth as untreated, 0 = no growth, -100 = all killed)). Conditions: 10 µM unless noted.

Row | Structure (SMILES) | growth
1 | Cn1c(COC(=O)NC2CCCCC2)c(COC(=O)NC2CCCCC2)c2ccc3cc(Cl)c(Cl)cc3c21 | -93.7% [100 µM] (active)
2 | C=C1C(=O)C2=CC1CCC(=O)C1(C)CCC(OC(C)=O)C(C)(C)C1CC2O (centres undefined) | -96% [100 µM] (active) and -89.5% [100 µM] (active)
3 | CC1=C(Cl)C[C@@H](/C(C)=C\Cl)O[C@@]1(O)C(Br)Br | 101% [100 µM] (inactive) and -87.5% [100 µM] (active)
4 | CC1(C)CCC2(C(=O)O)C(O)CC3(C)C(=CCC4C5(C)CCC(OC6OCC(O)C(O)C6OC6OCC(O)C(O)C6OC6OCC(O)C(OC7OC(CO)C(O)C(O)C7O)C6O)C(C)(C)C5CCC43C)C2C1 (centres undefined) | 116% [100 µM] (inactive) and 15.1% [100 µM] (inactive)
5 | COc1ccc2c(c1)C(N)=C(c1ccccc1)C2=O | 99.7% [100 µM] (inactive) and 3.68% [100 µM] (active)
6 | O=C(O)CCCOc1cc(-c2ccccc2F)nc2cc3c(cc12)OCO3 | 53.8% [100 µM] (inactive) and 2.37% [100 µM] (active)
7 | CC1=C(C2=C(C)C(=O)C(=O)c3cc(C)ccc32)c2ccc(C)cc2C(=O)C1=O | -100% [100 µM] (active)
8 | COC(=O)[C@]1(C)CCC[C@@]2(C)[C@@H]3C[C@@H]4[C@H]5C[C@@]3(CC[C@@H]21)C[C@@]45C | -88.2% [100 µM] (active) and -65.7% [100 µM] (active)
9 | C=c1c2ccccc2oc2nc3[nH]c(N)c(C#N)c(N)c3c(=N)c12 | 43.9% [100 µM] (inactive) and -12.1% [100 µM] (active)
10 | S=C1NC2=C(COc3ccccc32)C(c2ccc(Cl)cc2)N1 (centres undefined) | -3.55% [100 µM] (active) and -100% [100 µM] (active)
11 | Cc1ccc(NC(=S)C#N)cc1Cl | 7.58% [100 µM] (active) and -53.9% [100 µM] (active)
12 | CCOc1cc2c(cc1O)/C(=N\OC)C[C@@H]1[C@@H]2CC[C@]2(C)[C@@H](O)CC[C@@H]12 | -12.5% [100 µM] (active) and -99.5% [100 µM] (active)
13 | C=CCO/N=C/c1cc(NC(=S)c2ccoc2C)ccc1Cl | -93.7% [100 µM] (active) and -93.1% [100 µM] (active)
14 | CCOC(=O)C1C(C(C)C)C2(C#N)C(=N)OC1(C)C2(C#N)C#N (centres undefined) | 5.66% [100 µM] (active) and -73.8% [100 µM] (active)
15 | O=Cc1ccc(-c2ccc(-c3ccc(CO)s3)o2)s1 | -35% [100 µM] (active) and -93.3% [100 µM] (active)
16 | C[C@@H]1CCC([C@@H](C)[C@H]2CC[C@H]3[C@@H]4CC[C@H]5C[C@@H](O)CC[C@]5(C)[C@H]4CC[C@]23C)=NC1 | 27.5% [100 µM] (inactive) and -69% [100 µM] (active)
17 | Cc1c2c(c(C)c3c[n+](C)ccc13)Oc1ccccc1O2 | -2.16% [100 µM] (active) and -100% [100 µM] (active)
18 | CC1=CC[C@@H]2[C@@H](CC[C@@]2(C)O)C(C)(C)[C@H]1CC[C@@H]1[C@@]2(C)CC[C@@H](O)C(C)(C)O[C@@H]2CC[C@]1(C)O | 12.5% [100 µM] (inactive) and -92.2% [100 µM] (active)
19 | C=C1C(=O)OC2CC3(C)CCCC(C)C3=CC12 (centres undefined) | -100% [100 µM] (active) and -97% [100 µM] (active)
20 | CCOC(=O)COc1cc(-c2ccccc2F)nc2cc3c(cc12)OCO3 | 126% [100 µM] (inactive) and 78.4% [100 µM] (inactive)
21 | CC(C)(C)N/N=C(/Cc1nc2c3c(ccc2[nH]c1=O)C(=O)c1ccccc1C3=O)C(=O)NC1=C(Cl)C(=O)c2ccccc2C1=O | 59.3% [100 µM] (inactive) and -41.1% [100 µM] (active)
22 | Fc1cccc(F)c1C1SCc2nc3cc4ccccc4cc3n21 (centres undefined) | 27% [100 µM] (inactive) and 34.3% [100 µM] (inactive)
23 | Cc1cc(O)c2c(c1)C(=O)C(c1c(C)cc3c(c1O)C(=O)C1OC1C3=O)=CC2=O (centres undefined) | -99.7% [100 µM] (active) and -86.5% [100 µM] (active)
24 | C=C(CO)C(=O)OC1CC(=C)C2CC(O)C(C)C2C2OC(=O)C(=C)C12 (centres undefined) | 103% [100 µM] (inactive) and -92% [100 µM] (active)
